In ChEMBL document CHEMBL4513216, “Probing the Open Global Health Chemical Diversity Library for Multistage-Active Starting Points for Next-Generation Antimalarials” (ACS Infect Dis, 2020):
Out of some 69,000 compounds screened, about 8,600 (12%) showed an effect of 50% or more. Shown is part of a subset that was picked to be rich in strong results.

These compounds were tested on Plasmodium berghei (assay: Screen against P. berghei liver stage (PbLuc), transformed with Luciferase, at 10uM). Details: tested at 10 uM.
Format: functional, HepG2

Point of comparison: Cc1nc2ccccc2c(=O)n1CCC(=O)N1CCCC1, INHIBITION 17.36%. Against it:
- COCCN1CCC2(C1)c1ccccc1S(=O)(=O)N2C (stereo not drawn) — higher, 40.5%
- Cc1cc(O)nc(C2CN(CC3(O)CCOCC3)CCO2)n1 (stereo not drawn) — lower, -34.6%
- Cc1cc(O)nc(C2CN(CCO)CCO2)n1 (stereo not drawn) — higher, 50.8%
- Cc1cc(O)nc(C2CN(CCC(F)(F)F)CCO2)n1 (stereo not drawn) — lower, -6.92%
- CN1CCN(C[C@@H]2CN(C3Cc4ccccc4C3)C[C@@H]2CO)CC1 — lower, 8.51%
- CC(NC(=O)C1CCCCC1)c1cc(O)nc(-c2cccnc2)n1 (stereo not drawn) — lower, -6.002%
- O=C(c1sccc1C1CC1)N1CCCN(c2cccnn2)CC1 — lower, 15.7%
- Cc1ccsc1CN(C)CCc1scnc1C — higher, 46.9%
- Cc1ncsc1CCN(C)Cc1ccc(CO)o1 — higher, 57.6%
- Cc1ncsc1CCN(C)Cc1ccc(Br)o1 — higher, 47.1%
- CC(=O)N1CCCC(c2ncncc2-c2ccncc2)C1 (stereo not drawn) — higher, 26.8%
- COc1ccc(CN2C[C@@H](OCc3ccccn3)[C@H]3COC[C@H]32)cc1 — higher, 34.7%
- Cc1ccc(S(=O)(=O)NCc2cccc(C(=O)N3CCCC3)c2)cc1F — lower, -51.5%
- CC(C)c1noc(CCCC(=O)N2CCN(Cc3ccccn3)CC2)n1 — higher, 40%
- Cc1ccc(NC2CCN(C(=O)Cc3c(C)noc3C)CC2)nn1 — higher, 28.38%
- Cc1[nH]/c(=N\C(=O)c2csc(NC3CC3)n2)sc1C — higher, 77.9%
- CC(C)NC(=O)c1csc(NC2CC2)n1 — lower, 13.9%
- CC(=O)Nc1nc(C(=O)N2CCCC(c3cc(C)[nH]n3)C2)cs1 (stereo not drawn) — higher, 22.3%
- Cc1[nH]/c(=N\C(=O)c2csc(NC3CCCC3)n2)sc1C — higher, 83.8%
- CC(C)(C)[S+]([O-])CCNC(=O)c1csc(NC2CC2)n1 (stereo not drawn) — lower, -12.1%
- CC(C)CCNC(=O)c1csc(NC2CC2)n1 — lower, -70.8%
- O=c1[nH]cnc2c1CCN(S(=O)(=O)c1ccc(OC(F)(F)F)cc1)C2 — lower, -10.1%
- CCc1ccc(NC(=O)Nc2c(O)oc3ccccc3c2=O)cc1 — lower, -11.4%
- O=C(COCc1ccccc1)NCc1ccc(O)c(F)c1 — lower, -7.93%
- COCC(=O)N1CCCn2c(CN3CCCC3=O)nnc2C1 — lower, -15.6%
- Cc1cc(CN(C)C(=O)c2ccc(Cl)cc2N2CCCC2=O)no1 — lower, -9.37%
- O=C(c1ccccn1)N1CCC2(CC1)CN(c1cncnc1)C(=O)CO2 — higher, 40.4%
- CC(=O)NCC(=O)N1CCOCC(Cc2ccc3c(ccn3C)c2)C1 (stereo not drawn) — lower, -2.995%
- Cc1cnc(CCNC(Cc2ccncc2)C(F)(F)F)s1 (stereo not drawn) — lower, 11.7%
- Cc1nc(C)c(CCNC(Cc2ccncc2)C(F)(F)F)s1 (stereo not drawn) — higher, 48.5%
- Cc1nc(CCNC(Cc2ccncc2)C(F)(F)F)cs1 (stereo not drawn) — higher, 59.3%
- CN(C)C(=O)c1cc2ncc(C(=O)NC3CCCC3)cc2n1C — lower, -71.5%
- O=C(c1cnc2ccccn12)N1CCCC(c2ccn[nH]2)C1 (stereo not drawn) — lower, -0.71%
- O=C(c1cc(=O)n(-c2ccccc2)[nH]1)N1CCOC(C(F)(F)F)C1 (stereo not drawn) — higher, 63.6%
- O=C(c1cnnn1-c1ccccc1)N1CCCC(c2ccn[nH]2)C1 (stereo not drawn) — lower, 12.9%
- O=C(c1cc(=O)n(-c2ccccc2)[nH]1)N1CCOCC(O)C1 (stereo not drawn) — lower, 0.546%
- O=C(c1ccccc1-c1nc[nH]n1)N1CCOC(C(F)(F)F)C1 (stereo not drawn) — lower, 7.15%
- O=C(c1cc(=O)n(-c2ccccc2)[nH]1)N1CCCC(c2ccn[nH]2)C1 (stereo not drawn) — higher, 55%
- COc1ccc(CNC(=O)Nc2ccc(N3CCCC3)nc2)cc1O — higher, 26.4%
- O=C(NCc1cccs1)[C@H]1CC[C@@H]2[C@@H](CCN2C2CCC2)O1 — lower, -4.88%
- Cc1cnc(C(=O)N2C[C@H]3CN(Cc4nccs4)C[C@H]3C2)cn1 — higher, 81.5%
- O=C(c1cscn1)N1C[C@H]2CN(Cc3nccs3)C[C@H]2C1 — higher, 62.5%
- Cc1cnc(C(=O)N2C[C@H]3CN(Cc4cccnc4)C[C@H]3C2)cn1 — lower, -6.21%
- Cc1cnc(C(=O)N2C[C@H]3CN(Cc4cccs4)C[C@H]3C2)cn1 — lower, -18.2%
- O=C(c1cscn1)N1CCC2(CCN(Cc3nccs3)CC2)CC1 — higher, 35.7%
- NC(=O)N1C[C@H]2CN(Cc3nccs3)C[C@H]2C1 — lower, 14.8%
- O=C(O)c1c(-c2ccncc2)ncc2c1CCN(C1CCOC1)C2 (stereo not drawn) — lower, -12.4%
- CCc1nc(CC(=O)N2CCn3c(C)nnc3C2)cs1 — higher, 27.45%
- CN1C(=O)CC(C(=O)O)C12CCN(Cc1ccc(F)cc1Cl)CC2 (stereo not drawn) — higher, 18.8%
- CN1C(=O)CC(C(=O)O)C12CCN(Cc1ccc(Cl)cc1F)CC2 (stereo not drawn) — lower, 7.84%
- CN1C(=O)CC(C(=O)O)C12CCN(Cc1cc(Cl)ccc1F)CC2 (stereo not drawn) — higher, 50.5%
- O=C(c1ccsc1)N1CCC(Nc2cccnn2)CC1 — lower, -85%
- COc1ccc(NC2(C(=O)N3CCCn4cncc4C3)CCCC2)cc1 — higher, 18.5%
- CN(CC(=O)NCCCOc1ccc(F)cc1)c1ccc(C#N)cn1 — lower, 3.84%
- O=c1[nH]c2cn(-c3ccccc3)c(=O)n2[nH]1 — lower, 14.2%
- Cc1cc(C)nc(C2CCCN2S(=O)(=O)N2CCOCC2)n1 (stereo not drawn) — higher, 43.4%
- Cc1ccc(C(=O)N2CCCC(c3[nH]ncc3S(C)(=O)=O)C2)s1 (stereo not drawn) — higher, 33.7%
- CS(=O)(=O)NC[C@]12COC[C@H]1CN(Cc1ccc3c(c1)OCO3)C2 — higher, 38.5%
- Cn1cc(C(=O)NCC(Cc2cccc(F)c2)N2CCCCC2=O)nn1 (stereo not drawn) — lower, 6.83%
- O=C(CN1CCC(C(=O)c2cc(F)ccc2F)CC1)NC1CCCC1 — higher, 51.3%
- O=C(CN1CCC(C(=O)c2cc(F)ccc2F)CC1)NC1CC1 — higher, 56.5%
- COC(=O)CN1CCC(C(=O)c2cc(F)ccc2F)CC1 — lower, 15.3%
- O=C(CCN1CCC(C(=O)c2cc(F)ccc2F)CC1)NC1CC1 — lower, -1.58%
- O=C(CCN1CCC(C(=O)c2cc(F)ccc2F)CC1)NC1CCCC1 — higher, 36.2%
- C=C(Cl)CN1CCC(C(=O)c2cc(F)ccc2F)CC1 — higher, 17.8%
- CC(=O)N[C@H]1CCO[C@@H](c2cccc(NC(=O)c3cccc(F)c3)c2)C1 — lower, 6.74%
- O=C(NC1CC1)N1CCc2ncc(CN3CCOCC3)n2CC1 — lower, 15.9%
- COc1ccc(CN2CC[C@H]3[C@H]2CC(=O)N3Cc2cccc(C)n2)cc1 — lower, -31.9%
- Cc1ccc(N2C[C@H]3OCC[C@H]3[C@H](C(=O)NCC3CC3)C2)nn1 — higher, 49.7%
- CCc1nnc(CS(=O)(=O)c2ccc(C)cc2)n1C — higher, 35.1%
- CCOC(=O)CN(C)C1CCc2ccccc21 (stereo not drawn) — higher, 34.7%
- CCCN(CCC)C(=O)CN(C)C1CCc2ccccc21 (stereo not drawn) — lower, 15.55%
- CCN(CC)C(=O)CN(C)C1CCc2ccccc21 (stereo not drawn) — higher, 53.5%
- C=C(C)CN(CC)C(=O)CN(C)C1CCc2ccccc21 (stereo not drawn) — lower, -2.725%
- CN(Cc1ccc(Cl)s1)C(=O)CN(C)C1CCCc2ccccc21 (stereo not drawn) — higher, 85.9%
- CN(CCC#N)C(=O)CN(C1CC1)C1CCc2ccccc21 (stereo not drawn) — lower, -4.15%
- CN(Cc1c(F)cccc1Cl)C(=O)CN(C)C1CCc2ccccc21 (stereo not drawn) — higher, 85.1%
- CN(Cc1ccc(Cl)s1)C(=O)CN(C)C1CCc2ccccc21 (stereo not drawn) — higher, 82.5%
- CN(CC(=O)N(C)C1CCCCC1)C1CCc2ccccc21 (stereo not drawn) — higher, 37.2%
- COC(=O)CN(C)C1CCc2ccccc21 (stereo not drawn) — higher, 20.1%
- CC(C)N(C(=O)CN(C)C1CCc2ccccc21)C(C)C (stereo not drawn) — lower, -30.96%
- CN(Cc1cccs1)C(=O)CN(C)C1CCc2ccccc21 (stereo not drawn) — higher, 47.4%
- Cn1c2c(ccc1=O)CC(Nc1ncc(F)cn1)CC2 (stereo not drawn) — lower, -89%
- O=C1COC2(CCN(Cc3ccc(F)cc3)CC2)CN1 — lower, -7.35%
- O=C(CCN1CCOC1=O)N(Cc1ccncc1)CC1CCCO1 (stereo not drawn) — lower, 15.7%
- NC(=O)c1cc(NC(=O)N2CCOCC2)ccc1F — higher, 33.5%
- CS(=O)(=O)CCN1CCC(Nc2c(Cl)cccc2C#N)CC1 — higher, 52.6%
- CCS(=O)(=O)N1CCC(Nc2c(Cl)cccc2C#N)CC1 — higher, 29.4%
- N#Cc1cccc(Cl)c1NC1CCN(CC(N)=O)CC1 — lower, 13.2%
- CC(C)C(C)NC(=O)c1ncn2c1CN(C)S(=O)(=O)c1ccccc1-2 (stereo not drawn) — lower, 8.03%
- CNCc1ccc([C@@H]2CN(C(C)=O)C[C@H]2C(=O)N(C)C)cc1 — higher, 35.55%
- CN(CC(=O)N1CCN(CC(C)(C)O)CC1)c1ccc(Cl)cn1 — higher, 25%
- CN(C)C(=O)N1CCCC(C(=O)N(C)CCCc2cnn(C)c2)C1 (stereo not drawn) — higher, 47.7%
- CN(CCCc1cnn(C)c1)C(=O)C1CCCN(C2CCCC2)C1 (stereo not drawn) — higher, 37.6%
- CC(C)N1CCCC(C(=O)N(C)CCCc2cnn(C)c2)C1 (stereo not drawn) — higher, 51%
- O=C1CCC(=O)N1c1nn(Cc2cccc(F)c2)cc1Cl — lower, 14.5%
- CCCNCc1ccc(-c2ccnc3[nH]ccc23)cc1 — higher, 78.8%
- CCCNCc1ccc(-c2cc(N)nc3[nH]ccc23)cc1 — higher, 19.7%
- CNc1cc(-c2ccc(COCCN)cc2)c2cc[nH]c2n1 — lower, -8%
- Cc1ccc2c(c1)C(=O)NCC1(CCN(C(=O)c3scnc3C)CC1)O2 — lower, 15.9%
- OCCn1nccc1C1CCN(CCOc2ccc(Cl)cc2)CC1 — higher, 38.8%
- CN1CC2(CCCN(Cc3ccccc3OCC(=O)O)C2)OC1=O (stereo not drawn) — lower, 1.37%
- CN1CC2(CCCN(Cc3cccc(Oc4ccccc4)c3)C2)OC1=O (stereo not drawn) — higher, 42.5%
- CN(C)C(=O)COc1ccccc1CN1CCOC2(CCCC2)C1 — lower, 7.58%
- CN1CC2(CCCN(CCOCc3ccccc3)C2)OC1=O (stereo not drawn) — lower, 8.08%
- CN(C)C(=O)COc1ccccc1CN1CCCC2(C1)CN(C)C(=O)O2 (stereo not drawn) — higher, 57.5%
- CN1CC2(CCCN(Cc3ccc(Oc4ccccc4)cc3)C2)OC1=O (stereo not drawn) — higher, 55%
